Inconclusive results are not listed. Entries that show only a call come without a potency. Calls of active or inactive are those of the source. Calls come from the whole dose curve; as a rule, active = well fitted curve in the direction sought with a large enough effect; inconclusive = small, poorly fitted or top-dose-only effect, or another doubt; inactive = no such curve, though single readings can be large; an effect the other way counts as inactive or inconclusive.
Columns and labels:
[1] = biological target: Aldehyde dehydrogenase, mitochondrial (Homo sapiens) (UniProt P05091); assay: qHTS for Inhibitors of the Aldehyde Dehydrogenase Family (ALDH2) Primary screen (AID 2061308); note: nearly all actives have a fitted effect of over 55% in size
[2] = biological target: Retinaldehyde dehydrogenase 3 (Homo sapiens) (UniProt P47895); assay: qHTS for Inhibitors of the Aldehyde Dehydrogenase Family (ALDH1A3) Primary screen (AID 2061315)

Compound	Potency [1]	Potency [2]
c1coc(-c2ccc3ncnc(NCc4cccs4)c3c2)c1	inactive	inactive
COc1ccc(CN(Cc2ccccc2)C(=O)c2ccccc2)cc1COc1ccc(NC(C)=O)cc1	inactive	inactive
COc1ccc(-n2ncc3c2CCCC3NC(=O)c2ccc3ncccc3c2)cc1 (stereo not given)	inactive	inactive
NC(=O)c1cccc(-c2noc(-c3ccccc3F)n2)c1	inactive	inactive
FC(F)(F)c1ccccc1-c1nc(NCC23CC4CC(CC(C4)C2)C3)c2ccccc2n1	inactive	inactive
COCCCc1cc(F)c(S(=O)(=O)N2CCN(S(=O)(=O)c3ccc4c(c3)OCCO4)CC2)cc1F	inactive	inactive
O=C1CCCc2cc(S(=O)(=O)Nc3cnccc3C(=O)Nc3nc(-c4ccccc4)cs3)ccc2N1	inactive	inactive
Cc1ccc(-c2ccc(=O)n(CC(=O)NCCc3ccccn3)n2)cc1	inactive	inactive
COc1ccc(C2C3=C(N=CN(CCN4CCOCC4)C3N)Oc3ccccc32)cc1OC (stereo not given)	inactive	inactive
N#Cc1nc(Nc2cc(F)cc(Cl)c2)nc(NC2CCCC2)n1	inactive	inactive
O=C(Nc1ccc(S(=O)(=O)Nc2nccs2)cc1)c1ccncc1	inactive	inactive
O=C(Nc1cccc(C(=O)O)c1)Nc1nnc(-c2ccncc2)s1	inactive	inactive
CC(C)CC(OC(=O)CNC(=O)c1ccccc1)C(=O)Nc1cc(C(F)(F)F)ccc1Cl (stereo not given)	inactive	inactive
Cc1cccc(-n2cnc3cc(C(=O)N4CCC(C#N)CC4)ccc32)c1	inactive	inactive
Cc1ccc(-c2ccc(=O)n(C(C)C)n2)cc1	inactive	inactive
